Source: PubChem BioAssay (several laboratories)
An excerpt weighted towards active compounds, which were near 4.9% of everything screened.
NALP1 yeast inh = inhibitors of NALP1 inflammasome in yeast | S. cerevisiae NALP1/ASC/caspase-1 growth, X-gal OD620, 72 h | inhibition, % at 10 µM | hit rate 0.61% among 280,000 | AID 2071; in the data active = inhibition mostly above about 24%, no sharp cut-off; inactive = mostly below about 32%
TIM10 inh = inhibits growth of TIM10 yeast strain | AID 463195 | hit rate 1.4% among 330,000 | S. cerevisiae TIM10 strain growth, BacTiter-Glo luminescence, 24 h | inhibition, % at 10 µM;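 active = inhibition of 40% or more at the single tested concentration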;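 note: wild-type TIM10 isogenic control strain grown at permissive 25 °C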
tim23-1 inh = growth inhibitors of tim23-1 mutant yeast; inhibition, % at 20 µM; S. cerevisiae tim23-1 growth, BacTiter-Glo luminescence, 24 h; AID 463212; hit rate 1.3% among 330,000;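 active = growth inhibition of the mutant yeast at or above 50%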;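 note: temperature-sensitive mutant grown at 25 °C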
NLRP3 yeast inh = inhibitors of NALP3 inflammasome in yeast | Yeast reconstituted NLRP3/ASC/caspase-1, beta-gal luminescence, 24 h | inhibition, % at 10 µM | hit rate 0.39% among 330,000 | AID 2825;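 active = inhibition of 50% or more; inactive = inhibition below 50%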
tim10-1 inh = tim10-1 yeast growth inhibition; inhibition, % at 20 µM; S. cerevisiae tim10-1 ts strain growth, BacTiter-Glo, 24 h; hit rate 2.2% among 330,000; AID 463190;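 active = inhibition of at least 40%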;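 note: mutant grown at 25 °C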
SKKanGAS inh = SKKanGAS growth inhibition. S. pyogenes SKKanGAS, kanamycin growth, BacTiter-Glo, 6 h. inhibition, % at 7.5 µM. hit rate 1.3% among 300,000;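 active = mean replicate score, as percent of positive control median, at least 50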;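 note: strain carries kanamycin resistance gene driven by streptokinase promoter and grows in 40 µg/ml kanamycin; loss of luminescence reflects streptokinase promoter inhibition or plain growth inhibition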
Each line names hits and unclear results; the compound was inactive in the other large screens; ! = not active in a repeat.

CCc1cc(=O)oc2c(CNCc3c(F)cccc3Cl)c(O)ccc12	none
Cc1ccc(S(=O)(=O)NC2CCCC2)cc1C	NALP1 yeast inh 39
CC1(C)SC[C@H](C(=O)Nc2cccc(Cl)c2)N1C=O	NALP1 yeast inh 37
C/C(N)=C(/C#N)C(=O)CSc1nc2cc(Cl)ccc2c(=O)n1Cc1ccco1	SKKanGAS inh 60.6
CC(=O)O/N=C/c1c(N2CCOCC2)n(C)c2ccccc12	NALP1 yeast inh 28.7
CCCC[C@@H]1C[C@H]1[C@@H](NC(=O)c1cccs1)c1ccc(C(F)(F)F)cc1	none (no result: NALP1 yeast inh)
O=C(CCl)Nc1ccc(-c2ccccc2)cc1	none
COC(=O)C(C)NC(=S)N1CCN(c2c(F)cc3c(=O)c(C(=O)O)cn(C4CC4)c3c2OC)CC1C (stereo unspecified)	SKKanGAS inh 95
Cc1ccc(NC(=O)c2oc3ccccc3c2NC(=O)c2ccc3c(c2)OCO3)cc1	NALP1 yeast inh 31
COc1ccc(OC)c(Nc2nc(NCCC(C)C)nc(N)c2[N+](=O)[O-])c1	none
O=C1CC(C(=O)N2CCN(S(=O)(=O)c3cccc(F)c3)CC2)CN1Cc1ccccc1Cl (stereo unspecified)	none (no result: NALP1 yeast inh)
Cc1ccc(C(=O)N/N=C/c2c(O)ccc3ccccc23)cn1	SKKanGAS inh 60
O=C(O)CN1C(=O)/C(=C\c2cc(Br)ccc2OCc2ccccc2Cl)SC1=S	SKKanGAS inh 94.6
CCNC(=S)N/N=C1\CCCCc2ccccc21	none
COc1ccc(CCNC(=O)c2c(-c3ccccc3)noc2C)cc1OC	none
CCOC(=O)[C@H]1[C@H]2COc3ccc(C)cc3[C@@H]2N2C(=O)c3cc(Br)ccc3NC(=O)[C@@]12C	none (no result: NALP1 yeast inh, SKKanGAS inh)
CC(C)C[C@H](NC(=O)c1[nH]cnc1C(=O)N[C@@H](C)C(=O)OCc1ccccc1)C(=O)OCc1ccccc1	none (no result: NALP1 yeast inh, SKKanGAS inh)
CCOc1ccc(C(C)=O)cc1N1C(=O)C2C3C=CC(C3)C2C1=O (stereo unspecified)	none
COC(=O)c1ccc(C(=O)OC)c(NC(=O)CN(C)Cc2ccccc2)c1	none
Cc1ccccc1OCC(O)Cn1c(=N)n(CCN2CCOCC2)c2ccccc21 (stereo unspecified)	NALP1 yeast inh 43!
O=S(=O)(Nc1ccc(S(=O)(=O)Nc2nccs2)cc1)c1ccc2c(c1)OCCO2	none
O=C(CSc1nc2nc(-c3cccs3)cc(C(F)(F)F)c2c(=O)[nH]1)Nc1ccc(F)c(F)c1	SKKanGAS inh 88
CC(=O)N(C)c1ccc(OCC(O)Cn2c3ccc(Cl)cc3c3cc(Cl)ccc32)cc1 (stereo unspecified)	SKKanGAS inh 65
CCCn1c(N)c(N2CCCCC2)c(=O)n(CC(=O)Nc2ccccc2C)c1=O	NALP1 yeast inh 37
O=C(COC(=O)c1ccc([N+](=O)[O-])s1)NNC(=O)c1ccccc1	none (no result: NALP1 yeast inh, SKKanGAS inh)
COc1cc(-c2nnc(COc3ccc4cc(Br)ccc4c3)o2)cc(OC)c1OC	none
Cc1cc(C)c2c(C(C)(C)C)nn(-c3ccccc3)c2n1	SKKanGAS inh 60
CS(=O)(=O)c1nsc2nc(=O)c(/C=C3\C=Nc4ccccc43)c(N)n12	none
CC1CCC2(CC1)NC(=O)N(NC(=O)c1ccc(OC(C)C)cc1)C2=O (stereo unspecified)	none (no result: NALP1 yeast inh, SKKanGAS inh)
Cc1ccc(CN2CCC(c3cc(-c4ccc(Cl)cc4)n[nH]3)CC2)cc1	NALP1 yeast inh 35.2
CCCCCOC(=O)CC(C(=O)OCCCCC)N1CCCCC1 (stereo unspecified)	none
CC1CN(S(=O)(=O)c2ccc(C(=O)Nc3nnc(-c4ccco4)o3)cc2)CC(C)O1 (stereo unspecified)	none
CCOc1ccc(C2Nc3cccc4cccc(c34)N2)cc1OC	none
CN(CC(=O)Nc1cccc(F)c1)C(=O)c1ccccc1-n1cnnn1	none (no result: NALP1 yeast inh, SKKanGAS inh)
c1ccc(-c2noc(-c3ccc4ccccc4c3)n2)nc1	none
COc1ccc2[nH]c3c(=O)n(/N=C/c4ccc(OC)c(CN5CCCC5)c4)c(C)nc3c2c1	SKKanGAS inh 72.3
Cc1cccc(C)c1NC(=O)Cn1c(=O)c(N2CCCCC2)c(N)n(C)c1=O	none (no result: NALP1 yeast inh, SKKanGAS inh)
COCCn1c(-c2cc(OC)c(OC)c(OC)c2)nc2oc3cc(OC)ccc3c(=O)c2c1=O	SKKanGAS inh 54.6
CCCCn1c(/C=C/c2ccco2)nc2ccccc21	NALP1 yeast inh 54.9
Cn1c(COc2ccc(F)cc2)nc2ccccc21	none
CCC1C/C(=C\c2cc(OC)c(OC)cc2OC)C(=O)/C(=C/c2cc(OC)c(OC)cc2OC)C1 (stereo unspecified)	none (no result: TIM10 inh, tim23-1 inh, NLRP3 yeast inh, tim10-1 inh)
CC1CCN(S(=O)(=O)N2CCC(C(=O)NCCc3ccccc3)CC2)CC1	none
Fc1cccc(Nc2c3c(nc4ccccc24)CCC3)c1	none
CC(C)(C)NS(=O)(=O)c1ccc(NC(=S)NC(=O)C2CC2)cc1	none
COc1ccc(/C=N/n2c(C)nc3c([nH]c4ccccc43)c2=O)cc1CN1CCCC(C)(C)C1	SKKanGAS inh 69.7
c1ccc2c(Nc3nc(N4CCOCC4)c4ccccc4n3)cccc2c1	NALP1 yeast inh 91.4
CC(C)Oc1ccc(C(=O)Nc2nnc(C3=COCCO3)o2)cc1	SKKanGAS inh 73 (no result: NALP1 yeast inh)
Cc1ccc(NC(=O)Nc2nc3ccccc3s2)cc1NC(=O)Nc1nc2ccccc2s1	SKKanGAS inh 76
COc1ccc(C(=O)NC(=S)NNC(=O)c2c(-c3ccccc3)noc2C)cc1OC	SKKanGAS inh 91
C/C(=N\Nc1cc(C)nc(-c2ccccc2O)n1)c1ccccc1O	SKKanGAS inh 74
COCCn1cc(C(=S)N2CCCCC2)c2ccccc21	none
CCN(Cc1ccc(OC)c(F)c1)C(=O)/C=C/c1ccc(S(=O)(=O)N2CCOCC2)cc1	none (no result: NALP1 yeast inh, SKKanGAS inh)
CCC(C)c1ccc(N(CC(=O)NC(C)(C)C)C(=O)CNC(=O)c2cccs2)cc1 (stereo unspecified)	none
CC1(C)N=C(N)N=C(N)N1c1cccc(CN)c1	none (no result: NALP1 yeast inh)
CC1CC(OCC(O)C[N+]2(C)CCOCC2)CC(C)(C)C1 (stereo unspecified)	none
Cc1oc(-c2ccc(F)cc2)nc1CN(Cc1ccccn1)CC1CCCO1 (stereo unspecified)	SKKanGAS inh 61
Oc1c(C(Nc2ccccn2)c2ccccn2)ccc2cccnc12 (stereo unspecified)	SKKanGAS inh 72.5
COc1ccc(NS(=O)(=O)c2ccc(N3CCOCC3)c(NC(=O)c3ccc(F)cc3)c2)cc1	none (no result: NALP1 yeast inh)
CC1(C)N=C(SCC(=O)Nc2ccc(Cl)cc2)C(c2ccc(Cl)cc2)=N1	NALP1 yeast inh 36.5
CN1CCN(C(=O)c2c(O)c3cccc4c3n(c2=O)CCC4)CC1	none
COc1cc([N+](=O)[O-])cc(/C=N/NC(=O)c2cncc(Br)c2)c1O	SKKanGAS inh 93.9
C/C(=N\NC(=O)c1ccc(C)cc1)c1c(C)[nH]n(-c2ccccc2)c1=O	SKKanGAS inh 55.5
COc1ccc(C(Nc2cc(C)ccn2)c2ccc3ccc(C)nc3c2O)cc1 (stereo unspecified)	SKKanGAS inh 61.3 (no result: NALP1 yeast inh)
COc1ccc(CNC(=O)CN2CCN(S(=O)(=O)c3cccs3)CC2)cc1OC	NALP1 yeast inh 35
NS(=O)(=O)c1ccc(CCNC(=O)C2CCN(C(=O)Nc3ccccc3)CC2)cc1	none (no result: NALP1 yeast inh, SKKanGAS inh)
